The whole screen tested about 87,000 compounds, of which about 360 (0.41%) were called active. No stated cut-off is given here; in the data, active means cytotoxicity above about 50%; inactive means the rest. This excerpt belongs to a sample that is enriched for actives.
assay: cytotoxicity in HT1080 fibrosarcoma cells, cell-based, fluorescence readout (AID 620); conditions: HT1080 viability, at 10 µM, active compounds read high;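 further: cells exposed to compound overnight then 4 h with Alamar Blue; 0% = vehicle DMSO and 100% = killing control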

Compound	cytotoxicity
COc1ccc(-n2c(Cc3cccn3C)nnc2SCC(=O)N2CCCc3ccccc32)cc1	0.6% (inactive)
Cc1cccc(C)c1NC(=O)CSc1nc(-c2ccco2)cc(C(F)(F)F)n1	3.3% (inactive)
Cc1cccc2cc(C#N)c(SCC(=O)N3CC(=O)Nc4ccccc43)nc12	62.5% (active)
C=C(C)COc1ccc(-c2n[nH]c(C)c2-c2ccc(Br)cc2)c(O)c1	50.7% (active)
CCn1ncc(Br)c1C(=O)Nc1ccc(F)cc1F	2.8% (inactive)
O=C(N1CCOCC1)N1CCN(c2ccccn2)CC1	6.2% (inactive)
CCCn1c(=N)c(C(=O)NC2CCCC2)cc2c(=O)n3cccc(C)c3nc21	9.1% (inactive)
COc1cccc(-c2nnc3n2N=C(c2cc(OC)ccc2OC)CS3)c1	5.5% (inactive)
O=C(Cc1n[nH]c(=O)c2ccccc12)OCC(=O)c1ccc2c(c1)OCCO2	60.4% (active)
COc1ccc(NC(=O)Cn2nnc(C(=O)NCc3ccco3)c2N)c(OC)c1	-0.4% (inactive)
Cc1noc(C)c1CSc1nc2[nH]ncc2c(=O)n1-c1ccccc1	60.4% (active)
Cc1cccc(N2CCN(C(=O)c3ccc(CS(=O)(=O)c4ccccc4C)o3)CC2C)c1 (stereo not drawn)	51.2% (active)
COc1ccc(NS(=O)(=O)Cc2ccccc2Cl)cn1	14.8% (inactive)
CCOc1ccc(NC(=O)N2CCC(NC(=O)c3ccco3)CC2)cc1	4.5% (inactive)
COc1ccc2cc(C(c3nnnn3Cc3ccccc3)N3CCCCCC3)c(=O)[nH]c2c1 (stereo not drawn)	17.3% (inactive)
CCOC(=O)C1CCCN(Cc2ccccc2OCC)C1 (stereo not drawn)	8.9% (inactive)
CC(CN1CCCCC1)OC(=O)Cc1ccc(Cl)cc1 (stereo not drawn)	-6.9% (inactive)
c1ccc(OCCOCCN2CCOCC2)cc1	-2.8% (inactive)
O=C(Nc1cc(C(F)(F)F)ccc1N1CCOCC1)c1c(F)c(F)c(F)c(F)c1F	1.3% (inactive)
CCOC(=O)c1[nH]c(C)c(C(=O)Nc2ccc(F)cc2)c1C	-9.3% (inactive)
CCC(=O)Nc1ccc(OC)cc1OC	-3.2% (inactive)
CC(C)(C)N1CC(c2nc3ccccc3n2Cc2ccccc2)CC1=O (stereo not drawn)	-14.8% (inactive)
COc1ccc(NC(=O)Cn2nnc(-c3ccccc3NC(=O)c3cccs3)n2)cc1	-14.1% (inactive)
O=C(NCC(c1cccs1)N1CCOCC1)c1ccco1 (stereo not drawn)	9% (inactive)
O=c1c2ccccc2c(C=NC2CCS(=O)(=O)C2)c(O)n1-c1ccccc1 (stereo not drawn)	-6.8% (inactive)

Compound	cytotoxicity
CCN(CC)S(=O)(=O)c1ccc(Br)c(OC)c1	-1.2% (inactive)
CCCCCC(=O)OC(CN1CCCCC1)CN1CCCC1=O (stereo not drawn)	6.6% (inactive)
Cc1oc2c(c1C(=O)c1ccccc1)C(=O)C(=O)c1ccccc1-2	107% (active)
CCOC(=O)N1CCN(C(=O)CSc2nc3ccccc3c(=O)n2-c2ccccc2)CC1	5.2% (inactive)
CCOc1ccc(C(=O)N2CCCC2)cc1OC	4.1% (inactive)
O=C(NCCN1CCN(c2ccccc2F)CC1)C1CC(=O)N(C2CCCC2)C1 (stereo not drawn)	7% (inactive)
COC(=O)c1ccc2c(c1)C(C)(C)C(/C=C/c1ccc(OC)c(OC)c1OC)=[N+]2C	64.8% (active)
O=C(CN1CCN(c2ccccn2)CC1)N1c2ccccc2Sc2ccc(C(F)(F)F)cc21	6.6% (inactive)
COc1ccc(NC(=O)c2cc(=O)c3ccccc3o2)cn1	7% (inactive)
COc1ccc(Nc2cc(C)nc(N3CCOCC3)n2)cc1	21.5% (inactive)
O=c1cc(-c2ccccc2)[nH]c2ccccc12	67.1% (active)
COc1cc(OC)cc(-c2nnc(SCC(=O)N3CCCC3)o2)c1	9% (inactive)
CC(C)OC(=O)c1cccnc1SCc1cc(=O)n2ccccc2n1	-0.4% (inactive)
COc1ccc(N(CC(=O)Nc2cc(Cl)ccc2OC)S(=O)(=O)c2c(C)noc2C)cc1	53.8% (active)
O=C(Nc1cc(C(F)(F)F)ccc1N1CCOCC1)c1ccc[n+]([O-])c1	8.9% (inactive)
Cc1cccc(NC(=O)c2ccc(S(=O)(=O)N(C)C)cc2)n1	36.5% (inactive)
c1ccc2sc(-c3ccc4c(c3)OCO4)nc2c1	0.6% (inactive)
CC1=CC(C)(C)N(S(=O)(=O)c2ccc(F)cc2)c2ccc(C)cc21	61% (active)
CC1(C)CC(=O)C2=C(C1)OC1=C(C(=O)CC(C)(C)C1)C2c1ccc(O)cc1O	63.3% (active)
CCn1ncc(C2=NOC(C(=O)NCc3ccccc3)C2)c1C (stereo not drawn)	53.9% (active)
CCn1c(SCC(=O)c2cc(C)n(C)c2C)nnc1-c1ccccc1	15.3% (inactive)
O=C(c1c[nH]c2ccc(F)cc2c1=O)N1CCCCCC1	67.1% (active)
CCc1cn([C@H]2C[C@H](O)[C@@H](CO)O2)c(=O)[nH]c1=O	-0.3% (inactive)
O=C(CSc1nnc(-c2cccs2)n1Cc1ccco1)Nc1ccc2c(c1)OCO2	1.2% (inactive)
CC(=O)Nc1cc(-c2ccc(Cl)cc2)nn1-c1ccccc1	1.4% (inactive)

Compound	cytotoxicity
O=C(Nc1ccc(N2CCOCC2)c(Cl)c1)c1ccc(F)cc1	56.2% (active)
Cc1ccc2c(c1)[C@@H]1CN(C)CC[C@@H]1N2S(=O)(=O)c1ccc(F)cc1	3.2% (inactive)
CCCOc1c(OC)cccc1C1CC(=O)Nc2cc3c(cc21)OCCO3 (stereo not drawn)	-3.5% (inactive)
COc1ccccc1C(=O)N1CCN(c2cccc(Cl)c2)CC1	53% (active)
COc1ccc(Cl)cc1NC(=O)/C=C\C(=O)O	-3.8% (inactive)
CC(C)Cc1nnc(NC(=O)CC(=O)Nc2ccccc2C(=O)O)s1	-4.8% (inactive)
COc1ccc(NC(=O)/C(Cl)=C(/Cl)S(=O)Cc2ccccc2)cn1 (stereo not drawn)	95.5% (active)
O=C(CN(C1CCCCC1)S(=O)(=O)c1ccccc1)NCc1cccnc1	1.3% (inactive)
CCc1nnc(NC(=O)Cn2nc(-c3ccccc3OC)ccc2=O)s1	10.1% (inactive)
Cc1cccc(NS(=O)(=O)Cc2ccccc2)n1	-2.7% (inactive)
CCCCN1Cc2cc(C(=O)c3cc(F)ccc3O)cnc2NC1=O	-2.9% (inactive)
Cc1cc(C)c2nc(SCC(=O)N3CCCCC3)c(C#N)cc2c1	-0.9% (inactive)
Cc1nn(Cc2n[nH]c(=S)n2Cc2ccccc2)c(C)c1Cl	-7% (inactive)
N#CCCCSc1nnc(-c2ccccn2)o1	0.3% (inactive)
COc1ccc(CC(=O)N2CCCc3ccccc32)cc1	-11% (inactive)
Cc1c(NC(=O)CSc2ccccn2)c(=O)n(-c2ccccc2)n1C	1.3% (inactive)
CCc1ccccc1NS(=O)(=O)c1ccc2[nH]cc(C(=O)NCC3CCCO3)c(=O)c2c1 (stereo not drawn)	3.1% (inactive)
COc1ccc(-c2cc(C(=O)N3CCN(c4ccccn4)CC3)c3ccccc3n2)cc1	3.7% (inactive)
COc1cccc(/C(O)=C2\C(=O)C(=O)N(c3ccccn3)C2c2cccc(OC)c2OC)c1 (stereo not drawn)	21.5% (inactive)
CCCCOc1ccccc1NC(=O)Cn1c(-c2nonc2N)nc2ccccc21	24.5% (inactive)
CCOC(=O)c1[nH]c(C)c(C(=O)OCC)c1C	2.3% (inactive)
Cc1cc(N)n(-c2ncnc3scc(-c4ccc(Cl)cc4)c23)n1	7.2% (inactive)
COc1ccc2nc(-n3c(C)ccc3C)sc2c1	-1.1% (inactive)
Cc1ccc(C2C(C(=O)O)c3ccccc3C(=O)N2C)o1 (stereo not drawn)	3.3% (inactive)
Cc1ccc(-c2noc(CCC(=O)NCc3ccco3)n2)cc1	64% (active)

Compound	cytotoxicity
CCCS(=O)(=O)C(=C(Nc1ccc(OC)cc1)Nc1ccc(OC)cc1)S(=O)(=O)CCC	7.4% (inactive)
COc1cc(C)c(Cl)cc1S(=O)(=O)n1cnc(C)c1	-1.4% (inactive)
COc1ccccc1N1CCN(C(=O)C2CCN(S(=O)(=O)c3ccccc3)CC2)CC1	-0.7% (inactive)
FC(F)(F)c1cc(-c2ccco2)nc(-n2cnc3ccccc32)n1	-14.2% (inactive)
Brc1ccc(-c2cn3cccnc3n2)cc1	9.4% (inactive)
CN(C)c1ccc2c(c1)OC(N)=C(C#N)C2c1cccc(F)c1 (stereo not drawn)	56% (active)
Nc1ccc(Br)c2c1C(=O)c1ccccc1C2=O	-18.1% (inactive)
COC(=O)C1=C(C)Nc2nnnn2C1c1cccnc1 (stereo not drawn)	10% (inactive)
CN1CCN(c2ccc(Cl)cc2NS(=O)(=O)c2ccccc2Cl)CC1	-1.9% (inactive)
CCN(CC)c1ccc(-c2nn3c(-c4cccnc4)nnc3s2)cc1	2.9% (inactive)
Cc1noc(/C=C/c2ccco2)c1S(=O)(=O)N1CCC(C(=O)N(C)Cc2ccccc2)CC1	-4.4% (inactive)
O=c1c2ccccc2nnn1CSc1nc2ccccc2c(=O)n1Cc1ccco1	-4.3% (inactive)
O=C(COC(=O)c1ccccc1)NCc1ccco1	6.9% (inactive)
COc1cccc(-n2c(SC)nnc2-c2c[nH]c3ccccc23)c1	6.9% (inactive)
COc1cccc(C(c2sc3nc(C)nn3c2O)N2CCc3ccccc3C2)c1 (stereo not drawn)	-7.4% (inactive)
Cn1c(SCC(=O)NCCNC(=O)CSc2nnc(C(F)(F)F)n2C)nnc1C(F)(F)F	5.9% (inactive)
Cc1cccc(-n2nnnc2SCC(=O)NCCN2C(=O)CSC2=O)c1	-3.3% (inactive)
O=C(Cc1ccc(Br)cc1)OCC(=O)c1ccc2c(c1)OCCO2	-6.8% (inactive)
O=C(NC1CCN(C(=O)N2c3ccccc3Sc3ccccc32)CC1)c1ccco1	3.2% (inactive)
Oc1ccc(Nc2nc(-c3ccc4ccccc4c3)cs2)cc1	53.6% (active)
Cc1c(C(=O)O)[nH]c2c1C(=O)CC(c1ccc(Cl)cc1)C2 (stereo not drawn)	-4.3% (inactive)
COc1ccc2c(Cl)c(-c3nnc4n3CCCCC4)sc2c1	-8.8% (inactive)
CSc1nc(C)c2cc(C)oc2n1	10.3% (inactive)
